# In the library only some 7.1% were active in any assay of this set; here they are far more common.
# S2 tox = reduces viability in counter-screen for ATXN expression inhibitors; hit rate 0.49% among 400,000; AID 651635; Potency, µM (series often up to 56.7 µM), usual class: cytotoxic; S2 cells (HEK-293 line with an ATXN2-luciferase reporter) viability, CellTiter-Fluor protease fluorescence, 24 h; also: potency is read from the fitted curve at half-maximal effect; nearly all actives have a fitted effect of over 40% in size
# ATXN2 expr inh = ATXN2 expression inhibition; HEK-293 ATXN2-luciferase reporter, luminescence, 24 h; Potency, µM (highest dose often 57 µM), inactives show top-dose activity change, negative = inhibition, hits mostly inhibitors; hit rate 0.72% among 360,000; AID 1745845; also: potency is read from the fitted curve at half-maximal effect; % is scaled to controls: 0 for no effect and ±100 for the full control effect; nearly all actives have a fitted effect of over 55% in size
#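 ATXN2-luciferase reporter cells (luciferase flanked by upstream and downstream ATXN2 gene portions) were treated 24 h at 37 °C with compounds at up to 57 uM. SteadyGlo luminescence gave expression; GF-AFC fluorescence gave viability.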
# IL1B secr inh = inflammasome signaling inhibition, IL-1 beta readout; THP-1 LPS/ATP IL-1B secretion, AlphaLISA, 16 h; stronger effect = lower value; activity change, % at 57.5 µM; hit rate 4.7% among 360,000; in the data active = activity change below about -50%; inconclusive = mostly about -30% to -49%; also: % is scaled to controls: 0 for no effect and ±100 for the full control effect
#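 THP-1 cells pretreated 1 hr with compounds (up to 57.5 uM final), then stimulated with LPS (250 ng/mL final) plus ATP (1.25 mM final); secreted IL-1B measured by AlphaLISA after 16 hr, decreased signal indicating inhibition.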
# MCF10A rereplic = DNA re-replication induction in MCF 10a cells. hit rate 2.9% among 350,000. Potency, µM (highest dose often 46.1 µM), for the others: at the top dose activity, positive = re-replication, most hits filed as activators. AID 624296. MCF 10A DNA re-replication, Hoechst nuclear intensity, 48 h; also: potency is read from the fitted curve at half-maximal effect; % of control where 0% means no effect; nearly all actives have a fitted effect of over 50% in size
# SW480 rerep = inducers of DNA re-replication in SW480 colon cancer cells; SW480 DNA re-replication, Hoechst DNA content imaging, 48 h; Potency, µM (series often up to 46.1 µM), for the others: at the highest dose re-replication activation, usual class: activators; hit rate 1.8% among 340,000; AID 624297; also: potency is read from the fitted curve at half-maximal effect; % of control where 0% means no effect; nearly all actives have a fitted effect of over 55% in size
#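 SW480 cells exposed to compounds for 48 hr at 37 C, 5% CO2, then Hoechst-stained 40 min. Nuclear DNA content imaged by fluorescence scanning (405 nm excitation, 500-530 nm emission); re-replication scored as increased high-intensity nuclei.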
# PINK1 expr mod = changes PINK1 expression; PINK1 immunofluorescence, high-content cytometry, 24 h; Potency, µM (highest dose often 76.6 µM), for the others: top-dose activation (PINK1 increase), actives largely listed as activators; hit rate 0.2% among 410,000; AID 624263; active = well fitted activation curve with a large enough effect; inconclusive = small, poorly fitted or top-dose-only effect; cell line not stated here; also: potency is read from the fitted curve at half-maximal effect; % of control where 0% means no effect; nearly all actives have a fitted effect of over 65% in size
#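 A stable cell line was treated with compounds at 5 concentrations for 24 hours, with CCCP as control. PINK1 levels and mitochondrial localization were measured by immunofluorescence with mitochondrial, cell and nuclear markers after fixation, read by laser-scanning cytometry.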
# An asterisk follows results filed as active; i = inactive; ? = inconclusive; nt = no result shown; [ ] = another dose, or the depositor's remark. Unless noted, calls follow the shape of the dose curve; as a rule, active = well fitted curve in the direction sought with a large enough effect; inconclusive = small, poorly fitted or top-dose-only effect, or another doubt; inactive = no such curve, though single readings can be large; an effect the other way counts as inactive or inconclusive.
SMILES,S2 tox,ATXN2 expr inh,IL1B secr inh,MCF10A rereplic,SW480 rerep,PINK1 expr mod
O=S(=O)(c1cccc(F)c1)N1CCN(c2nc(-c3cccnc3)nc3ccccc23)CC1,i,-25.2%,-57.4*,?,-17.3%,2.1%
CCCOc1ccc(/C=N/Nc2cccc([N+](=O)[O-])c2)c(O)c1,nt,27.9%,-96.5*,?,10.4%,?
O=S(=O)(NC1c2cccc3cccc(c23)C1N1CCNCC1)c1ccc(Cl)cc1 (centres undefined),?,-17.3%[11.3 µM],-60.4*,5.7%,-2.4%,0.3%
COC(=O)c1ccc2c(c1)N(CC(=O)Nc1cccc(Cl)c1C)C(=O)c1ccccc1S2,i,2.2%,nt,nt,nt,11.1%
Cc1nn(-c2ccccc2)c2nc(N)c(C#N)c(-c3ccc(F)cc3)c12,i,-16.5%,?,16.4µM*,14.3%,11.6%
COc1ccccc1CN1CCCC(CN(CCN(C)C)C(=O)C2CCCC2)C1 (centres undefined),?,-17.9%,-52.4*,-4.5%,-2.3%,-0.3%
Cc1cccc(C(=O)N2CCc3cc(CNC(=O)c4cc5ccccc5[nH]4)ccc32)c1,nt,nt,nt,nt,nt,0.6%
Cc1cccc(C)c1NC(=S)N1CCCN(Cc2ccc(F)cc2)C1,i,-14.6%,-50.9*,-1.1%,-4.6%,2.1%
Cc1cc(NC(=O)COC(=O)c2ccc(S(=O)(=O)N3CCCc4ccccc43)cc2)no1,i,-18.8%,38.2,9.2µM*,14.6µM*,1.9%
O=C(O)c1cccc(Nc2ncnc3scc(-c4ccccc4)c23)c1,i,12.5%,nt,nt,nt,-4.3%
COc1cccc(N2CCN(C(=O)Cn3nc(C)n4c(cc5c(OC)cccc54)c3=O)CC2)c1,nt,nt,nt,nt,nt,-0.5%
NC(=O)c1cc2c3ccccc3ccn2c1-c1ccccc1,?,nt,-91.3*,?,0.731µM*,-1.2%
Cc1ccc2cc(CN(CC3CCCO3)C(=S)NCc3ccco3)c(=O)[nH]c2c1C (centres undefined),i,94.9%,?,16.2%,20.5%,0.5%
COc1ccc(C(=O)N/N=C/c2sc3ccccc3c2O)cc1,nt,?,9.4,?,5.17µM*,-0.9%
CCn1nc(NC(=O)c2ccco2)c2cc3ccccc3nc21,nt,2.7%,-10.3,20.6µM*,?,?
O=C(Nc1cccc(Cl)c1Cl)c1ccc(-c2ccccc2)cc1,?,-12.5%,13.4,12.0%,-19.8%,11.2µM*
Cc1c(C#N)c(NC(=O)COC(=O)c2cc(Cl)c3c(c2)OCCCO3)n(Cc2ccco2)c1C,nt,nt,nt,nt,nt,3.3%
COCCOC(=O)C1=C(C)NC2=C(C(=O)CC(c3ccccc3OC)C2)C1c1cccc(O)c1 (centres undefined),nt,85.1%,nt,nt,nt,nt
Cc1ccc(-n2ncc3c(NC4CCCCCC4)ncnc32)cc1,i,98.1%,nt,nt,nt,3.0%
O=C(NN1C(=O)c2ccccc2NC1c1ccc([N+](=O)[O-])o1)c1ccccc1 (centres undefined),i,-0.7%,-76.3*,?,?,2.7%
CCOc1cc(C)nc(NCc2ccccc2)n1,i,-6.0%,15.6,11.6µM*,?,9.1%
N[C@@]1(C(=O)O)CS(=O)(=O)[C@H]2[C@H](C(=O)O)[C@H]21,nt,-12.7%,nt,nt,nt,nt
CCN(CC)CCCN(C(=O)c1ccco1)c1nc(-c2ccc(C)cc2)cs1,?,-16.1%[11.3 µM],-85.3*,17.0%,?,-1.1%
O=C(CSc1nnc2[nH]c(=O)cc(-c3ccccc3)n12)Nc1ccc(OC(F)(F)F)cc1,nt,nt,nt,nt,nt,-5.1%
CCN1CCN(C(=O)c2cnn(-c3cccc(C)c3)c2C2CCN(C(=O)OC(C)(C)C)CC2)CC1,nt,nt,nt,nt,nt,0.1%
SMILES,S2 tox,ATXN2 expr inh,IL1B secr inh,MCF10A rereplic,SW480 rerep,PINK1 expr mod
O=C(c1ccccc1)N1CCCCC(S(=O)(=O)c2ccc3ccccc3c2)C1=O (centres undefined),i,4.4%,12.6,-10.0%,-0.4%,5.01µM*
O=C(C[n+]1cc(-c2ccc(Cl)cc2)n2c1CCC2)N1c2ccccc2Sc2ccccc21,i,20.9%,-57.1*,-5.1%,-4.5%,-0.6%
Cc1cc(NC(=O)COC(=O)c2ccc(OC(F)(F)F)cc2)no1,i,9.8%,7.1,-4.5%,-10.0%,-1.1%
CC(=O)Nc1cccc(Oc2ncnc3scc(-c4ccccc4)c23)c1,?,-39.0%,-53.3*,?,-5.9%,1.3%
Cc1ccc(Cl)cc1NC(=S)N/N=C/c1cccc2ccccc12,?,10.2%,47.3,8.2µM*,8.2µM*,2.1%
COc1ccc(-n2c(-c3ccc(Cl)cc3)cc3c2CC(C)(C)CC3=O)c(OC)c1,?,?,nt,nt,nt,1.6%
Cc1nnc(N2CCCC(C(=O)NCc3ccccc3F)C2)c2nn(-c3ccc(Cl)cc3)c(C)c12 (centres undefined),i,1.5%,nt,nt,nt,0.4%
Cc1ccc(CN2C(=O)c3ccccc3S(=O)(=O)c3ccc(C(=O)OCC4CCCO4)cc32)cc1 (centres undefined),?,-0.2%,nt,nt,nt,2.7%
COc1ccccc1N1CCN(S(=O)(=O)c2c(C)sc3ncn(CC(=O)N(C)c4ccc(C(C)C)cc4)c(=O)c23)CC1,i,-7.0%,nt,nt,nt,1.9%
Cc1ccc(NS(=O)(=O)c2ccc(-c3cnc(C4CC4)o3)cc2)cc1,?,nt,17.3,10.3µM*,18.4µM*,3.4%
CN1CCN(c2ccccc2NC(=O)c2ccc(-c3cccc(Cl)c3)o2)CC1,?,?,i,20.6µM*,?,-0.1%
Cc1ccc2[nH]c(=O)c3cc(C(=O)NCc4cccc(Cl)c4)sc3c2c1,i,9.8%,nt,nt,nt,0.6%
Cn1c(=O)n(CC(=O)OCc2ccccc2)c(=O)c2c1nc1n2CCCN1C1CCCCC1,i,5.4%,3.8,9.2µM*,4.3%,4.9%

# Screens (PubChem BioAssay)
